This is an account of results in PubChem BioAssay (Tox21).

The nature of test [1]: qHTS assay for small molecule agonists of the p53 signaling pathway - cell viability (AID 651633; calls by dose curve; note: nearly all actives have a fitted effect of over 30% in size; note: potency is the fitted concentration of half-maximal effect). In outline: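 p53RE-bla cells were treated with compound for 16 hours at 37 C. Cytotoxicity was then measured as CellTiter-Glo luminescence after 30 min at room temperature.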
Test [2] can be described thus: qHTS assay for small molecules that induce genotoxicity in human embryonic kidney cells expressing luciferase-tagged ATAD5 - cell viability (AID 651634; calls by dose curve; note: nearly all actives have a fitted effect of over 25% in size; note: potency is the fitted concentration of half-maximal effect). In outline:
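15.5 hr compound or vehicle exposure of HEK293T cells expressing luciferase-tagged ATAD5 at 37C; live-cell protease activity is read by fluorescence after 30 min of CellTiter-Fluor.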
For orientation: Quantitative high-throughput screening tests each substance at several concentrations.

Test [3] can be described thus: qHTS assay for small molecule disruptors of the mitochondrial membrane potential - cell viability (AID 720634; calls by dose curve; note: nearly all actives have a fitted effect of over 20% in size; note: potency is the fitted concentration of half-maximal effect). In outline: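 In this qHTS format, HepG2 cells plated overnight were pinned with compound, incubated 1 hr, and assayed for ATP luminescence with CellTiter-Glo after m-MPI dye addition.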
Test [4] can be described thus: qHTS assay for small molecule disruptors of the mitochondrial membrane potential (AID 720635). Note: potency is the fitted concentration of half-maximal effect. In outline:
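HepG2 cells exposed to compound 1 hr at 37C, then Mito-MPS dye 30 min. Ratio read of aggregate (540/590 nm) versus monomer (490/535 nm) fluorescence.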

The nature of test [5]: qHTS assay to test for compound auto fluorescence at 590 nm (red) in HepG2 cells (AID 720674). Note: % is set by controls: 0 for no effect and ±100 for the full control effect. In outline:
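Fluorescence at 590 nm emission following 540 nm excitation was recorded from HepG2 wells one hour after compound transfer, with DMSO-only wells as vehicle and Rose Bengal sodium equivalency as the scale.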

The nature of test [6]: qHTS assay to test for compound auto fluorescence at 535 nm (green) in HepG2 cells (AID 720675). Note: % is set by controls: 0 for no effect and ±100 for the full control effect.
A short description of test [7]: qHTS assay to test for compound auto fluorescence at 460 nm (blue) in HEK293 cells (AID 720678). Note: % is set by controls: 0 for no effect and ±100 for the full control effect. In outline:
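Blue-channel (Ex/Em 405/460 nm) intensity measured in HEK293 cultures after overnight compound exposure at 37C; signal expressed relative to triamterene. Cells plated 2,000 per well in 10% dialyzed FBS medium and allowed 4-5 hr to attach.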

A short description of test [8]: qHTS assay to test for compound auto fluorescence at 590 nm (red) in HEK293 cells (AID 720679). Note: % is set by controls: 0 for no effect and ±100 for the full control effect. In outline: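 Red-channel autofluorescence (Ex/Em 540/590 nm; Rose Bengal sodium reference) was measured after overnight 37C, 5% CO2 exposure of attached HEK293 cells, 2,000 per well in medium with 10% dialyzed FBS.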
Test [9] in a line: qHTS assay to test for compound auto fluorescence at 535 nm (green) in HEK293 cells (AID 720680). Note: % is set by controls: 0 for no effect and ±100 for the full control effect.
The nature of test [10]: qHTS assay to test for compound auto fluorescence at 460 nm (blue) in HEK293 cell free culture (AID 720681). Note: % is set by controls: 0 for no effect and ±100 for the full control effect. In outline: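 Compounds were added to cell-free DMEM with 10% FBS and fluorescence read directly. The blue channel used 405 nm excitation and 460 nm emission, with triamterene as the reference fluorophore.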
Test [11] is described as follows: qHTS assay to test for compound auto fluorescence at 535 nm (green) in HEK293 cell free culture (AID 720682). Note: % is set by controls: 0 for no effect and ±100 for the full control effect. In outline:
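Measurement is a direct plate read of green fluorescence (485 nm in, 535 nm out) after compound addition to serum-supplemented DMEM lacking cells, with fluorescein used to express intensities.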

A short description of test [12]: qHTS assay to test for compound auto fluorescence at 590 nm (red) in HEK293 cell free culture (AID 720683). Note: % is set by controls: 0 for no effect and ±100 for the full control effect. In outline:
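Cell-free wells of DMEM with 10% FBS received compound, and intrinsic fluorescence was read at excitation/emission 540/590 nm. Values expressed as equivalence to Rose Bengal sodium.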

Test [13] can be described thus: qHTS assay to test for compound auto fluorescence at 590 nm (red) in HepG2 cell free culture (AID 720684). Note: % is set by controls: 0 for no effect and ±100 for the full control effect. In outline: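 Auto fluorescence equivalency versus Rose Bengal sodium, red channel Ex/Em 540/590 nm; compounds in cell-free MEM/10% FBS; DMSO vehicle control.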
The nature of test [14]: qHTS assay to test for compound auto fluorescence at 460 nm (blue) in HepG2 cell free culture (AID 720685). Note: % is set by controls: 0 for no effect and ±100 for the full control effect. In outline: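 Cell-free plates of MEM plus 10% FBS received 23 nL compound or DMSO vehicle; blue-channel (405/460 nm) intensity scored against triamterene as reference fluorophore.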
Test [15] can be described thus: qHTS assay to test for compound auto fluorescence at 535 nm (green) in HepG2 cell free culture (AID 720686). Note: % is set by controls: 0 for no effect and ±100 for the full control effect.
Test [16] can be described thus: qHTS assay to test for compound auto fluorescence at 460 nm (blue) in HepG2 cells (AID 720687). Note: % is set by controls: 0 for no effect and ±100 for the full control effect. In outline:
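HepG2 cells in MEM with 10% FBS, attached overnight at 37 C, were exposed to compound or DMSO for 1 hr at 37 C, 5% CO2. Blue fluorescence was read at 405/460 nm, with triamterene as reference fluorophore.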

Test [17] addresses Glucocorticoid receptor (Homo sapiens) (UniProt P04150). The test is described as follows: qHTS assay to identify small molecule antagonists of the glucocorticoid receptor (GR) signaling pathway (AID 720692; active = well fitted inhibition curve with a large enough effect in the signal ratio in the repeat runs, not every such curve was filed as active; the % refers to the signal ratio; note: potency is the fitted concentration of half-maximal effect). In outline: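 Tox21 10K library screened in concentration-response for blockade of dexamethasone (5 nM final)-induced GRE-bla reporter activity in HeLa cells; 18 h treatment, fluorescence read.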

Test [18] shares this target. As to the kind of experiment: qHTS assay to identify small molecule agonists of the glucocorticoid receptor (GR) signaling pathway (AID 720691; active = well fitted activation curve with a large enough effect in the signal ratio in the repeat runs, not every such curve was filed as active; the % refers to the signal ratio; note: % is set by controls: 0 for no effect and ±100 for the full control effect). The note with it: GR-bla HeLa, beta-lactamase reporter ratio, 18 h; activation: at 62.4 µM (top of the series). In outline:
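Measures GR pathway activation through a GRE-beta-lactamase reporter stably integrated in HeLa cells, with 18 h compound treatment at 37 C and fluorescence detection using a FRET substrate.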

Structures are written as SMILES. Values joined by “and” are separate entries in the source; they are usually repeats but may differ in a detail not shown here. Equal values may be shown once. Values without a mark were called inactive. Inconclusive results are not listed. Active and inactive are the calls of the source. Unless noted, calls come from the whole dose curve; as a rule, active = well fitted curve in the direction sought with a large enough effect in the repeat runs; inconclusive = weak or mixed curves; inactive = no such curve, though single readings can be large; an effect the other way counts as inactive or inconclusive.

Sequence of Glucocorticoid receptor (Homo sapiens) (P04150 whole entry, looked up): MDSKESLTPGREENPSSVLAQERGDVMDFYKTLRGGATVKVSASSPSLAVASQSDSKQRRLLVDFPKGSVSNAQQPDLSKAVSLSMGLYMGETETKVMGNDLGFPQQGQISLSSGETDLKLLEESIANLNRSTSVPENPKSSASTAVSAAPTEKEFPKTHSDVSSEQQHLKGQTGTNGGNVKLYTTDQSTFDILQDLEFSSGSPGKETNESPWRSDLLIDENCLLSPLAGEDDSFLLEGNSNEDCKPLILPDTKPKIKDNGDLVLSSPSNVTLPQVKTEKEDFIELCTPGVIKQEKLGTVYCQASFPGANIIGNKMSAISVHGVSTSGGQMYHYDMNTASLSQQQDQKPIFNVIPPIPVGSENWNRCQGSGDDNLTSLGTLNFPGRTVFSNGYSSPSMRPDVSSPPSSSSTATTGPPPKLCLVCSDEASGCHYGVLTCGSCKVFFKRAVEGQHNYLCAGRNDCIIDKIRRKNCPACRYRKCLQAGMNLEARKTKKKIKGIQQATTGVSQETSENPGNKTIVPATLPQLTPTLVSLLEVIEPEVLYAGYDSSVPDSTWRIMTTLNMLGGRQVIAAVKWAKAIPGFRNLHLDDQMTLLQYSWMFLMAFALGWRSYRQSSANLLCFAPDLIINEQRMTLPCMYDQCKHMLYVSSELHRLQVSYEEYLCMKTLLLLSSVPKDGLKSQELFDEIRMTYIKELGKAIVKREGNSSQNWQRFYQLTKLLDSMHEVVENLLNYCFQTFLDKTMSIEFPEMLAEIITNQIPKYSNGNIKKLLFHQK

Take `Oc1cc2ccccc2c2ccccc12`: the Potency in test [1] is 6.11 µM (active); in test [2] it was 17.2 µM (active); in [3] it was 19.3 µM (active); in [4], 969 nM (active); in test [17], 19.5 µM (active). Besides, the Potency result in test [5], in test [6], in [7], in test [8], in [10] and in test [12] was “inactive” each time. In addition, the Potency result in test [13], in [14], in test [15] and in test [16] was “inactive” each time. For the same compound, the result in test [9] and in test [11] was inactive.
For `CC(C)(C)c1ccc(C(=O)CCCN2CCC(OC(c3ccccc3)c3ccccc3)CC2)cc1`, the Potency in test [1] was 21.1 µM (active). Moreover, the Potency entry in test [2], in [3], in test [5], in test [6], in test [7] and in [8] was “inactive” throughout. The Potency entry in test [10], in test [12], in test [13], in test [14], in test [15] and in test [16] was “inactive” each time. For the same compound, the outcome in [9] was inactive.
On to `CCCCCCC[N+](CC)(CC)CCCCc1ccc(Cl)cc1`, for which the Potency entry in test [1], in [2], in [3] and in test [18] was “inactive” in each case. Further, the fluorescence, relative to Rose Bengal in [5] is -0.305% [at 18.6 µM]. The fluorescence, % of fluorescein control in test [6] is -0.0059% [at 18.6 µM]; in test [15], 0.172% [at 18.6 µM]. Further, in test [7], the fluorescence, % of triamterene is 0.0756% [at 18.6 µM]. The fluorescence, % of fluorescent control in test [8] was -0.312% [at 18.6 µM]; in test [10], -0.0966% [at 18.6 µM]; in [12], -0.544% [at 18.6 µM]; in test [16], -0.0972% [at 18.6 µM]. For the same compound, the fluorescence, % of fluorescein in [9] is 0.0325% [at 18.6 µM]. In test [11], the activity change was -0.0177% [at 18.6 µM]. Moreover, the fluorescence, % of Rose Bengal in [13] is -0.101% [at 18.6 µM].
With `O=C(c1ccc(O)cc1O)c1ccc(O)cc1O`, the Potency result in [1], in [2], in test [3], in test [5], in test [6] and in [7] was “inactive” each time. In addition, the Potency entry in test [8], in test [10], in [12], in test [14], in [15] and in test [16] was “inactive” throughout. The Potency entry in test [18] was “inactive”. The Potency was 12.2 µM (active) and 7.7 µM (active) in test [4]; 24.6 µM (active) in [17]. Further, in [9], the outcome was inactive.
With `CCCCCCOC(=O)c1ccc(O)cc1`, the Potency result in test [1], in test [2], in [5], in test [7], in test [8] and in test [10] was “inactive” in each case. Also, the Potency result in test [12], in [14], in test [15], in [16] and in [18] was “inactive” each time. The Potency was 27.3 µM (active) and 17.2 µM (active) in [3]; 6.12 µM (active) and 8.63 µM (active) in test [4]. The outcome in test [9] and in [11] was inactive.
On to `CCc1cc(Cc2cc(CC)c(N)c(CC)c2)cc(CC)c1N`, for which the Potency result in [2], in test [5], in test [6], in [7], in test [8] and in test [12] was “inactive” throughout. Besides, the Potency entry in test [14], in [15] and in [16] was “inactive” throughout. The figures for the Potency in test [4] and in [17] were 27300 nM (active) and 43.6 µM (active), respectively. Also, the outcome in test [9] and in [11] was inactive.
For the compound `O=C(OCC1CO1)C1CCCCC1C(=O)OCC1CO1` (configuration not stated), the Potency result in [1], in test [2], in test [3], in [4], in test [5] and in test [6] was “inactive” throughout. Also, the Potency result in test [7], in test [8], in test [10], in [12], in test [13] and in [14] was “inactive” in each case. Further, the Potency result in [15], in [16] and in [18] was “inactive” in each case. For the same compound, the result in test [9] and in [11] was inactive.
